# Compound activity from PubChem.
# Rows were chosen to be rich in hits. Some 21% of all compounds tested hit in one or more screens of this group.
# CHX counter – counter-screen for Shiga toxin inhibitors: cycloheximide protein synthesis inhibition. cell reporter, cycloheximide protein synthesis inhibition counterscreen. max response, %. 300,000 tested, 12% active; in the data active = max response mostly above about 13%, no sharp cut-off; inactive = mostly below about 14%; also: read at 38.3 µM for the half of the compounds with a filed dose; 0% is about no effect
# Shiga inhibitor – inhibitors of Shiga toxin in Vero cells; AID 2315; 290,000 tested, 9.2% active; Vero cells, Shiga toxin protein synthesis inhibition reporter; inhibition, % at 38.7 µM; in the data active = inhibition mostly above about 28%, no sharp cut-off; inactive = mostly below about 43%; also: 0% is about no effect
# Pf growth 48h – inhibits P. falciparum growth in the first generation, 48 h; P. falciparum luciferase growth in erythrocytes, 48 h; Potency, µM (titrated, usually from 28.7 µM), for inactives: top-dose activity change, negative = inhibition, most hits filed as inhibitors; 310,000 tested, 5.9% active; active = well fitted inhibition curve with a large enough effect; inconclusive = small, poorly fitted or top-dose-only effect, or another doubt; inactive = no such curve, though single readings can be large or run the other way; also: potency is read from the fitted curve at half-maximal effect; % is scaled to controls: 0 for no effect and ±100 for the full control effect
#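 Luciferase-expressing parasites in RBCs, 2% Hct / 0.1% parasitemia final; RPMI 1640 + 0.5% Albumax; 37 C, 5% CO2, one generation; luminescence read-out, lower signal = inhibition.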
# NS1 inh – influenza NS1 inhibition. 270,000 tested, 0.4% active. AID 2326. Potency, µM (highest dose often 46.1 µM), inactives show at the highest dose activity, positive = more growth; also: potency is read from the fitted curve at half-maximal effect; actives are rising curves; nearly all actives have a fitted effect of over 50% in size
#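 A cell-based growth assay was used: compounds that relieve NS1-induced slow growth of budding yeast raise OD600. Assay medium was yeast nitrogen base with ammonium sulphate and -URA supplement, pH 6.0, with 2% galactose.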
# SARS PLpro yeast – blocks SARS-CoV papain-like protease in a yeast assay. S. cerevisiae expressing SARS-CoV PLpro, growth rescue. Potency, µM (highest dose often 32.9 µM), for the others: at the highest dose activity, positive = growth rescue, hits mostly activators. 330,000 tested, 0.19% active. AID 485353; also: potency is read from the fitted curve at half-maximal effect; 0% is about no effect; nearly all actives have a fitted effect of over 55% in size
# Pf growth 96h – P. falciparum growth inhibition at 96 hour, primary screen for plastid delayed-death inhibitors; P. falciparum luciferase reporter growth, 96 h; 320,000 tested, 6.9% active; Potency, µM (titrated, usually from 28.7 µM), inactives show at the top dose activity change, negative = inhibition, actives largely listed as inhibitors; active = well fitted inhibition curve with a large enough effect; inconclusive = small, poorly fitted or top-dose-only effect, or another doubt; inactive = no such curve, though single readings can be large or run the other way; also: potency is read from the fitted curve at half-maximal effect; % is scaled to controls: 0 for no effect and ±100 for the full control effect
#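 P. falciparum expressing integrated firefly luciferase grown in erythrocytes (2% hematocrit, 0.05% parasitemia final) with compounds for 96 hours at 37 C, 5% CO2. Growth inhibition read as loss of luminescence after adding luciferase detection reagent.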
# The depositor's hits bear a star; ? = inconclusive; nt = not tested or not shown; + = active, no number. Unless noted, calls follow the shape of the full dose curve.
SMILES,CHX counter,Shiga inhibitor,Pf growth 48h,NS1 inh,SARS PLpro yeast,Pf growth 96h
CN(C)S(=O)(=O)Oc1ccsc1C(=O)Nc1ccc(C(F)(F)F)cc1,0,3,0%,-2%,-2%,-10%
O=C(Cn1ccc([N+](=O)[O-])n1)NCCc1c[nH]c2ccccc12,58*,92*,-1%,nt,2%,-24%
c1ccc(-n2ncc3c(NCc4cccnc4)ncnc32)cc1,20*,67,126%,-12%,-10%,20%
C=C1C(CCl)(CCl)C2(Cl)C(Cl)C(Cl)C1(Cl)C2(Cl)Cl (centres undefined),nt,nt,1.9µM*,nt,nt,2.7µM*
COc1ccc(CCNS(=O)(=O)c2ccc(OC)cc2)cc1,-4,-7,30%,-85%,-8%,?
O=C(Nc1nc(-c2cccs2)cs1)c1ccco1,37*,91*,423%,-31%,-13%,249%
Cn1cccc1-c1nc2ccc(NC(=O)c3ccco3)cc2[nH]1,44*,56,40%,-7%,-7%,23%
Cc1ccc(C2=NN(S(C)(=O)=O)C(c3ccc4c(c3)OCO4)C2)cc1 (centres undefined),76*,+,191%,10%,-13%,303%
O=S(=O)(CCSc1ccc(C(F)(F)F)cn1)c1ccc(Cl)cc1,6,1,23%,-3%,1%,-2%
COc1ccc(C(=O)OCC(=O)c2c[nH]c3ccccc23)cc1OC,nt,nt,15µM*,nt,4%,4.7µM*
COc1cccc2cc(C(=O)OCc3ccccc3)c(=O)oc12,54*,49*,-9%,-39%,-3%,?
COC(=O)c1c(NC(=O)Cc2ccc(OC)c(S(=O)(=O)N3CCOCC3)c2)sc(C)c1C,nt,nt,13µM*,nt,0%,?
Cc1ccc(-n2ncc3c(SCC(N)=O)ncnc32)cc1C,48*,52*,120%,15%,3%,?
CNC(=S)N1N=C(c2ccc(C)cc2)CC1c1ccc(N(C)C)cc1 (centres undefined),43*,86,?,nt,0%,?
COc1ccccc1C(=O)O/N=C(\c1ccccc1)c1ccncc1,0,5,4%,nt,-10%,?
COc1ccc(C(=O)Nc2nc3ccccc3[nH]2)cc1OC,42*,86*,196%,0%,-2%,39%
COC(=O)c1ccc(C23CC4(C2)[C@H](CN(Cc2ccc(C(F)(F)F)cc2)[C@@H]4c2ccccc2)C3c2ccc(C(F)(F)F)cc2)cc1 (some centres undefined),-4,2,?,20%,-3%,10µM*
CCOc1cc(C(=O)Nc2ccncc2)cc(OCC)c1OCC,-2,-19,5.2µM*,3%,0%,?
Cc1nc(-c2ccc(NC(=O)C(C)(C)C)cc2)c(-c2ccccc2)o1,-1,13,nt,0%,-1%,4.1µM*
c1ccc(-c2noc(CSc3nc4ccccc4o3)n2)cc1,17,56,10%,-12%,-7%,74%
Cc1ccc2occ(C3N[C@H](C(=O)O)CS3)c(=O)c2c1 (some centres undefined),9,24,?,-36%,-7%,14%
COc1ccc(-c2csc(Nc3cccnc3)n2)cc1,52*,99*,0%,-7%,nt,-5%
CC(NC(=O)CNC(=O)c1sc2ccccc2c1Cl)c1cccnc1 (centres undefined),21,22,26%,5%,4%,30%
O=C(Nc1ccccc1N1CCCC1)c1cc(Cl)ccc1Cl,-2,-4,?,-4%,-1%,0%
Cc1nc2sc(-c3ccccc3)cc2c(=O)n1N,44*,56*,4%,-10%,0%,115%
SMILES,CHX counter,Shiga inhibitor,Pf growth 48h,NS1 inh,SARS PLpro yeast,Pf growth 96h
CCCCC1=NN(C(=O)c2ccco2)C(O)(C(F)(F)F)C1 (centres undefined),9,14,51%,-2%,0%,-9%
CSc1ccc(CN(C)C(C)C(=O)NCc2ccccc2)cc1 (centres undefined),-8,-10,8%,nt,-1%,?
COc1ccc(OCCNC(=O)c2ccccc2OCC(=O)N2CCCCC2)cc1,-2,2,?,-36%,20%,10%
O=C(Nc1ccc(Br)cc1)c1cccc(N2C(=O)CCC2=O)c1,55*,65*,-1%,2%,1%,25%
Cc1ccc(Nc2cc(C)nc3ccc(C)cc23)cc1,3,-9,-105%,16%,3%,0.042µM*
CC(NC(=O)C1CCC1)c1ccccc1 (centres undefined),-3,5,-8%,13%,2%,nt
Cc1ccnc(NC(=O)COc2ccc3c(c2)CCC3)c1,nt,nt,44%,nt,nt,68%
CC1=CC23C(=O)C(C=C(CO)[C@@H](O)[C@]2(O)[C@H]1O)[C@H]1[C@@H](C[C@H]3C)C1(C)C (some centres undefined),-2,-3,nt,nt,nt,nt
